Experiment in all cases: NCI-60 one-dose screen, 48 h (100 = growth as untreated, 0 = no growth, -100 = all killed)
Common to all, as to conditions: 10 µM

Assay [1] deals with K-562 leukemia.
In assay [2] the test system is MALME-3M melanoma.
The test system of assay [3] is RXF 393 renal.
Assay [4] has as its system UACC-257 melanoma.
Assay [5] has as its system SK-MEL-28 melanoma.
In assay [6] the test system is SN12C renal.
In assay [7] the test system is A498 renal.
Assay [8] deals with RPMI-8226 leukemia.
For assay [9], the system named is OVCAR-3 ovarian.
Assay [10] has as its system BT-549 breast.
Assay [11] relates to MDA-MB-435 melanoma.
The subject of assay [12] is HCC-2998 colon.
Assay [13] relates to HOP-92 NSCLC.
Assay [14] deals with TK-10 renal.
Assay [15] deals with CAKI-1 renal.

Values joined by “and” are separate entries in the source; they are usually repeats but may differ in a detail not shown here. Equal entries are not always repeated. The panel holds about 83,000 compounds, 20% with a hit somewhere; the sample as a whole holds those more often.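 How to read the values: 0–100, growth inhibition (40 = 60% inhibited); 0, no net growth; -100 to 0, cell death (-40 = 40% of starting cells died; -100 = all dead).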 Active and inactive are the calls of the source. Rule for the calls: active = growth percent below 10; inactive = the rest.

As for `COc1cc2c(O[C@@H]3OC[C@H](O)[C@H](O)[C@H]3O)c3c(c(-c4ccc5c(c4)OCO5)c2cc1OC)C(=O)OC3`, the growth in assay [1] was 19.3% (inactive); in [2], 54.4% (inactive); in assay [3], 53.6% (inactive); in [4], 23.6% (inactive); in assay [5] it was 40.8% (inactive); in assay [6], 56.2% (inactive). Besides, the growth in assay [7] was 15% (inactive); in assay [8] it was 89.8% (inactive); in [9], 80.2% (inactive); in assay [10], 31% (inactive); in assay [11] it was 39.5% (inactive); in assay [12] it was 73.4% (inactive).
With `CC1=C2C(=O)[C@](C)(CO)C=C2C(=O)[C@](C)(O)C12CC2`, the growth in [13] was -6.97% (active); in assay [1], 16.5% (inactive); in [2] it was -24.5% (active); in assay [3], -82.9% (active); in [4], 25.3% (inactive); in assay [5] it was 17.9% (inactive). In addition, the growth in assay [6] was 40.2% (inactive); in assay [14], -6.25% (active); in [15] it was 45.8% (inactive); in assay [7], -35.9% (active); in assay [9], 4.36% (active); in assay [10], 8.15% (active). The growth in [12] was -2.5% (active).
Turning to `CC1=C2C(=C[C@@](C)(COC(=O)c3ccc(S(=O)(=O)F)cc3)[C@@H]2O)C(=O)[C@](C)(O)C12CC2`, the growth in assay [1] was 6.74% (active); in [2], -56.1% (active); in [3], -88.8% (active); in assay [4], -52.7% (active); in assay [5], -66.3% (active); in assay [6], -2.35% (active). For the same molecule, the growth is -6.77% (active) in [14]; -0.688% (active) in [15]; 89.7% (inactive) in assay [8]; -88.2% (active) in assay [10]; -72.2% (active) in [11]; -50.6% (active) in [12].
For the molecule `CC(C)(O)/C=C/C(=O)[C@](C)(O)[C@H]1[C@H](O)C[C@@]2(C)[C@H]3CC=C4[C@@H](C[C@H](O)C(=O)C4(C)C)[C@]3(C)C(=O)C[C@]12C`, the growth is -36.4% (active) in assay [13]; 12.1% (inactive) in assay [1]; -28.3% (active) in assay [2]; -35.3% (active) in [3]; -7.52% (active) in [5]; 9.22% (active) in assay [6]. Also, the growth in assay [14] was -33% (active); in assay [15], -60.5% (active); in assay [7] it was -73.1% (active); in [8] it was 3.64% (active); in assay [9], 1% (active); in assay [10], -24.5% (active). The growth in assay [11] was 9.08% (active); in assay [12], 36.1% (inactive).
As to `CC1=C[C@H]2O[C@@H]3C[C@H]4OC(=O)/C=C\C=C\[C@H]([C@@H](C)O)OCC/C(C)=C/C(=O)OC[C@@]2(CC1)[C@]4(C)[C@]31CO1`, the growth in [13] was -19.1% (active); in assay [1], -6.8% (active); in assay [2], -65.9% (active); in assay [3], -70.5% (active); in [5] it was -38.6% (active); in assay [6] it was -16.1% (active). Besides, the growth in assay [14] is -24.5% (active); in [7], -80.8% (active); in assay [8], -30.5% (active); in [9], -19.2% (active); in [10] it was -28.6% (active); in assay [11], -83.5% (active). In addition, the growth in assay [12] is -55.6% (active).
For the molecule `CC1=C[C@H]2O[C@@H]3C[C@H]4OC(=O)/C=C\C=C\[C@H]([C@@H](C)O)OCC[C@@H](C)[C@H](O)C(=O)OC[C@@]2(CC1)[C@]4(C)[C@]31CO1`, the growth in assay [13] is -22% (active); in [1], -10.1% (active); in assay [2], -67.9% (active); in [3], -73.7% (active); in assay [5], -49.1% (active); in assay [6] it was -19% (active). Also, the growth in assay [14] is -25.4% (active); in assay [7], -80.6% (active); in [8], -28.7% (active); in assay [9], -18.2% (active); in assay [10], -24.8% (active); in assay [11], -85.2% (active). Also, in [12], the growth was -59.9% (active).
In the case of `C/C=C/CC(C)C(O)[C@H](NC(=O)[C@@H]1CCCN1C(=O)C(C)(C)NC(=O)CCCCCCC)C(=O)N[C@@](C)(CC)C(=O)N[C@@H](CCC(N)=O)C(=O)N[C@H](CCC(N)=O)C(=O)NC(C)(C)C(=O)NC(C)(C)C(=O)N[C@@H](CCC(N)=O)C(=O)N[C@H](CC(C)C)C(=O)N[C@H](CO)CC(C)C` (stereo partly drawn), the growth was 106% (inactive) and 29.4% (inactive) in assay [13]; 101% (inactive) and 6.14% (active) in assay [1]; 109% (inactive) and -65.1% (active) in assay [2]; 112% (inactive) and -10.7% (active) in assay [3]; 106% (inactive) and -33.7% (active) in assay [4]; 107% (inactive) and -74.9% (active) in [5]. The growth was 102% (inactive) and 9.5% (active) in assay [6]; 115% (inactive) and 28.2% (inactive) in [14]; 101% (inactive) and 28.5% (inactive) in assay [15]; -7.1% (active) in assay [7]; 105% (inactive) and -9.85% (active) in assay [8]; 113% (inactive) and 23.8% (inactive) in assay [9]. In addition, the growth in [10] was 118% (inactive) and -60.9% (active); in assay [11], 104% (inactive) and -47.4% (active); in assay [12], 114% (inactive) and 24% (inactive).
For the molecule `CC(C)=CCc1c2c(c(O)c3c1O[C@]14C(=C[C@@H]5C[C@H]1C(C)(C)O[C@@]4(C/C=C(/C)C(=O)O)C5=O)C3=O)C=CC(C)(C)O2`, the growth in assay [13] is -53.6% (active); in [1] it was 2.2% (active); in assay [2] it was -70.4% (active); in [3] it was -85.5% (active); in assay [4], -77.2% (active); in assay [5], -88.2% (active). Besides, the growth is -26.9% (active) in assay [6]; -94.3% (active) in [7]; -8.35% (active) in assay [8]; -93.9% (active) in assay [9]; -11.2% (active) in assay [10]; -80.1% (active) in assay [11]. Moreover, the growth in assay [12] is -88.1% (active).
On to `CC1=C2C(=C[C@@](C)(COS(C)(=O)=O)[C@@H]2O)C(=O)[C@](C)(O)C12CC2`, for which the growth in assay [13] was -15.5% (active); in [1], 3.56% (active); in assay [2], -33% (active); in [3] it was -78.1% (active); in [4], 0.386% (active); in [5] it was -28.4% (active). The growth was 13.8% (inactive) in assay [6]; 5.33% (active) in assay [14]; -31.5% (active) in assay [15]; -61% (active) in [7]; 7.64% (active) in [9]; -15.9% (active) in assay [10]. Further, in assay [12], the growth is -25.7% (active).
